Values without a mark were called inactive. Active and inactive are the calls of the source.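 The calls were made as follows: active = inhibition above about 23% in any of six single-dose repeats (limit read from the data); inactive = the rest.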
Biological target: Intestinal-type alkaline phosphatase (Homo sapiens) (UniProt P09923)
Assay: human IAP inhibitors, confirmation, biochemical, luminescence, single concentration, uHTS hits (AID 434927);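 also: plate controls were DMSO wells with enzyme for no effect and wells lacking enzyme for full effect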
Conditions: purified human IAP, CDP-Star luminescence, 30 min; at 8.3 µM; active compounds read high

Sequence of Intestinal-type alkaline phosphatase (Homo sapiens) (P09923 whole entry, looked up): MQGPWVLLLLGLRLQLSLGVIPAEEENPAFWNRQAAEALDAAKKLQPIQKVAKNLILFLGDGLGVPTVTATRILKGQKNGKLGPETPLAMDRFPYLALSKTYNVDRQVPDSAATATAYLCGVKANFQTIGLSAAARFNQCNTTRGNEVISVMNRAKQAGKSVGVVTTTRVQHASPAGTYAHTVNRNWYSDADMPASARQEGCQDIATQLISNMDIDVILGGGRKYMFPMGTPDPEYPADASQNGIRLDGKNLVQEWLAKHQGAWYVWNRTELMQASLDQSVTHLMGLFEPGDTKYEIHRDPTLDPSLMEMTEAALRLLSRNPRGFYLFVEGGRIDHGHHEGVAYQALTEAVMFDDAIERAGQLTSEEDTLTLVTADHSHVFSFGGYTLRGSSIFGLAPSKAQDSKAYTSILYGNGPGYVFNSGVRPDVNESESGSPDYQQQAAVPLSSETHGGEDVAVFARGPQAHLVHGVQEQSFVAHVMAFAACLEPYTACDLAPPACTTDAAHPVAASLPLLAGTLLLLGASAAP

With `O=C(Cc1coc2ccc3ccccc3c12)NCc1ccccc1` the inhibition was 59.4% (active).
`CC(C)CCNC(=O)C1CCN(C(=O)N(C)C)CC1` was tested, and the inhibition was 88.2% (active).
Compound `O=C(CCCCC(=O)NNC(=O)COc1ccccc1)NNC(=O)COc1ccccc1` has an inhibition of -88.4%.
In the case of `Cc1cc2nc(C3CCN(Cc4nnnn4Cc4cccs4)CC3)[nH]c2cc1C`, the inhibition is reported as 79.3% (active).
In the case of `Cc1ccc(Cl)cc1NC(=O)C(=O)N/N=C/c1ccc2c(c1)OCO2`, the inhibition is reported as 40.1% (active).

From PubChem BioAssay AID434927 (Sanford-Burnham Center for Chemical Genomics, 2010)
